# Source: PubChem BioAssay
# Results filed as inconclusive are left out. Activity calls are given as the source filed them. Unless noted, cut-off not given; nearly all actives show AC50 up to about 26 µM.
# How the values were obtained:
# [1] = growth inhibition of DIPG glioma cells, dose response, cell-based, SU-DIPG-XVII, MIPE5.0, CellTiter-Glo, qHTS (AID 1347060); conditions: SU-DIPG-XVII viability, CellTiter-Glo ATP luminescence;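 on AC50: cells exposed to compound for 48 hours before viability readout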
# [2] = growth inhibition of DIPG glioma cells, dose response, cell-based, SU-DIPG-XIII, MIPE4.0, CellTiter-Glo, qHTS (AID 1347061; cut-off not given, nearly all actives have AC50 up to about 37 µM;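 further: cells exposed to compound for 48 hours before readout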); conditions: SU-DIPG-XIII viability, CellTiter-Glo ATP luminescence
# [3] = growth inhibition of DIPG glioma cells, dose response, cell-based, JHH-DIPG-1, MIPE4.0, CellTiter-Glo, qHTS (AID 1347062; cut-off not given, nearly all actives have AC50 up to about 27 µM;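 on AC50: cells exposed to compound for two days before readout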); conditions: JHH-DIPG-1 viability, CellTiter-Glo ATP luminescence
# [4] = growth inhibition of DIPG glioma cells, dose response, cell-based, SU-DIPG-IV, MIPE4.0, CellTiter-Glo, qHTS (AID 1347063; cut-off not given, nearly all actives have AC50 up to about 30 µM;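 further: compound exposure lasted 48 hours before the viability readout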); conditions: SU-DIPG-IV viability, CellTiter-Glo ATP luminescence
# [5] = growth inhibition of DIPG glioma cells, dose response, cell-based, SU-DIPG-XIII, MIPE5.0, CellTiter-Glo, qHTS (AID 1347064; cut-off not given, nearly all actives have AC50 up to about 23 µM;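 on AC50: cells exposed to compound for 48 hours before the viability read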); conditions: SU-DIPG-XIII viability, CellTiter-Glo ATP luminescence
# [6] = viability loss in pontine glioma line – cell-based, SU-DIPG-XXV, MIPE5.0, CellTiter-Glo, qHTS, dose response (AID 1347065); conditions: CellTiter-Glo ATP luminescence;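 further: cells exposed to compound for 48 hours before ATP readout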
# [7] = SU-DIPG-VI glioma cell viability, MIPE4.0 library, CellTiter-Glo luminescence, qHTS (AID 1347066; cut-off not given, nearly all actives have AC50 up to about 30 µM;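 further: cells exposed to compound for 48 hours before readout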); conditions: CellTiter-Glo ATP luminescence
# [8] = JHH-DIPG-1 glioma cell viability, MIPE5.0 library, CellTiter-Glo luminescence, qHTS (AID 1347067); conditions: JHH-DIPG-1 glioma viability, CellTiter-Glo ATP luminescence;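 further: cells exposed to compound for 48 hours before readout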
# [9] = SU-DIPG-XXV glioma cell viability, MIPE5.0 library, qHTS (AID 1347068; cut-off not given, nearly all actives have IC50 up to about 30 µM;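 on IC50: cells exposed to compound for 48 hours before viability readout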)
# [10] = sensitizers of A549 cells to miR-34 induction, primary screen, imaging, A549 dox-inducible miR-34, nuclei and caspase counts (AID 1347080;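 active means compounds whose cell count with miR-34 switched on is under 0.7 times the count with it off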); conditions: A549 miR-34 inducible, Hoechst nuclei count, 48 h
# [11] = survival rescue of mitochondrial mutant cells in low glucose, primary screen, MELAS cybrids, Rieske KO mouse fibroblasts, CellTiter-Glo (AID 1508586;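 active means mean z-score across replicates of 1.96 or higher in either the MELAS or the Rieske mutant cell line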;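 further: z relative to plate mean and SD of compound and empty wells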)
# [12] = modifiers of HSF1 nuclear foci, imaging, Selleck Cancer Library (AID 1347162; in the data active means plate-normalised HSF1 focus index below about 0.46); conditions: human cells, at 10 µM; SSMD: measured here: HSF1 foci SSMD mean; cell count: measured here: cell number; plate-normalised HSF1 focus index: stronger effect = lower value
# [13] = stronger effect = lower value, cell number ratio, induced over uninduced
# [14] = measured here: relative caspase fold change +Dox/-Dox
# [15] = measured here: total cells with miR-34 induction, stronger effect = lower value
# [16] = measured here: total cells without miR-34 induction
# [17] = MELAS cybrid survival, CellTiter-Glo 48 h, stronger effect = higher value
# [18] = Rieske KO mouse fibroblast survival, CellTiter-Glo 72 h
smiles,measurement,setting,value
O=C(NCc1ccccc1)c1csc(Nc2ccncn2)n1,AC50,[1],18.6 µM (active)
same,AC50,[2],20.9 µM (active)
same,AC50,[3],4.18 µM (active)
same,AC50,[4],9.35 µM (active)
same,AC50,[5],14.8 µM (active)
same,AC50,[6],16.6 µM (active)
same,AC50,[7],16.6 µM (active)
same,AC50,[8],16.6 µM (active)
same,IC50,[9],23.5 µM (active)
same,fold change,[10]; [13],0.918 (inactive)
same,fold change,[10]; [14],0.977
same,cell count,[10]; [15],4990
same,cell count,[10]; [16],5440
same,z-score,[11]; [17],-0.235 (inactive)
same,z-score,[11]; [18],-0.0999
CC1(C)OC2=C(C(=O)c3ccccc3C2=O)[C@H](NCc2ccccc2)[C@@H]1O,AC50,[1],6.61 µM (active)
same,AC50,[2],5.9 µM (active)
same,AC50,[3],2.35 µM (active)
same,AC50,[4],5.9 µM (active)
same,AC50,[5],2.95 µM (active)
same,AC50,[6],3.72 µM (active)
same,AC50,[7],2.64 µM (active)
same,AC50,[8],3.32 µM (active)
same,IC50,[9],8.33 µM (active)
same,SSMD,[12],0.824
same,cell count,[12],7240
same,plate-normalised HSF1 focus index,[12],1.05 (inactive)
Cc1ccccc1C(C(=O)NC1CCCCC1)N(C(=O)Cn1ccnc1C)c1cccc(F)c1 (stereo not given),outcome,[1],inactive
same,outcome,[2],inactive
same,outcome,[3],inactive
same,outcome,[4],inactive
same,outcome,[5],inactive
same,outcome,[6],inactive
same,outcome,[7],inactive
same,outcome,[8],inactive
same,outcome,[9],inactive
same,fold change,[10]; [13],0.844 (inactive)
same,fold change,[10]; [14],0.447
same,cell count,[10]; [15],8020
same,cell count,[10]; [16],9500
same,z-score,[11]; [17],0.145 (inactive)
same,z-score,[11]; [18],0.11
COc1ccc(-c2cc3c(C)nc(N)nc3n(C3CCC(OCCO)CC3)c2=O)cn1 (stereo not given),AC50,[1],0.661 µM (active)
same,AC50,[2],0.418 µM (active)
same,AC50,[3],0.59 µM (active)
same,AC50,[4],0.0132 µM (active)
same,AC50,[5],0.468 µM (active)
same,AC50,[6],0.235 µM (active)
same,AC50,[7],1.18 µM (active)
same,AC50,[8],0.934 µM (active)
same,IC50,[9],1.32 µM (active)
same,fold change,[10]; [13],0.719 (inactive)
same,fold change,[10]; [14],0.958
same,cell count,[10]; [15],948
same,cell count,[10]; [16],1320
same,z-score,[11]; [17],1.34 (inactive)
same,z-score,[11]; [18],-2.85
CCOC(=O)N1CCN(/[N+]([O-])=N/Oc2ccc([N+](=O)[O-])cc2[N+](=O)[O-])CC1,AC50,[1],16.6 µM (active)
same,outcome,[2],inactive
same,AC50,[3],5.9 µM (active)
same,AC50,[4],4.18 µM (active)
same,AC50,[5],4.17 µM (active)
same,AC50,[6],3.32 µM (active)
same,AC50,[7],10.5 µM (active)
same,AC50,[8],4.17 µM (active)
same,IC50,[9],23.5 µM (active)
same,fold change,[10]; [13],1.15 (inactive)
same,fold change,[10]; [14],1.4
same,cell count,[10]; [15],2110
same,cell count,[10]; [16],1840
